The source of these data is PubChem BioAssay AID488908 (National Center for Advancing Translational Sciences (NCATS), 2010).

Results filed as inconclusive are left out. The source made the active and inactive calls. The call rests on the fitted dose curve; in most records, active means well fitted inhibition curve with a large enough effect; inconclusive means small, poorly fitted or top-dose-only effect; inactive means flat fitted curve, though single readings scatter.

This assay in a line: Secondary Assay for lipid storage modulators: Cytotoxcity for probe SAR. As to conditions: Drosophila S3 cells viability, CellTiter-Glo luminescence, 24 h, with oleic acid added (1 µL, 400 µM); series mostly up to 46.1 µM; activity change, negative = cytotoxicity: at the top concentration. The text has this:
NIH Molecular Libraries Probe Production Centers Network [MLPCN] NIH Chemical Genomics Center [NCGC] MLPCN Grant: 1 R03 MH085686-01 Assay Submitter (PI): Beller, Mathias; Max-Planck-Institut fur Biophysikalische Chemie, Germany. NCGC Assay Overview: Storing lipids as a reservoir for energy or the anabolism of elementary metabolites is a common feature of probably all cells and is conserved from bacteria to humans. The universal cellular lipid storage organelle is the so-called lipid storage droplet (LD). Although ubiquitous, LDs share a simple structure composed of a hydrophobic core that harbors the storage lipids, which is shielded by a droplet-specific phospholipid monolayer to which proteins are attached. The current model of LD biogenesis involves an incorporation of the lipid core into the membrane leaflets of the endoplasmic reticulum (ER) followed by a subsequent budding-like maturation of a LD, which ultimately pinches off. Once released, LD volume can increase by localized lipogenesis or fusion of existing droplet. Storage lipids are re-mobilized enzymatically by lipase activity. Lipase regulation in the adipocyte is heavily studied and involves multiple components including catecholamine signaling, the LD-associated proteins Perilipin and comparative gene identification (CGI-58) and at least two lipases named hormone sensitive lipase (HSL) and adipocyte triglyceride lipase (ATGL). LD regulation outside of the adipocyte is poorly understood and only few components are known. However, there is an urgent need to learn more about ectopic fat depots as mislocalized storage of lipids, for example in the liver or muscle, is an eminent health problem associated with insulin resistance or the metabolic syndrome. We developed a laser-scanning cytometer assay to enable 1,536-well screening and combined the results of the small molecules screen with an RNAi database based on lipid storage. The compound was tested here for cytotoxcity using CellTiter-Glo.
Assay Protocol Summary: Cytotoxcity assay was performed with embryonic Drosophila S3 cells (Bloomington Drosophila Genomics Resource Center [DGRC]). We dispensed 4 uL of cells at 1.25 x 10^6 cells/mL into Greiner solid white 1,536-well plates with a bottle-valve solenoid-based dispenser (Aurora) to obtain 5,000 cells/well. A total of 23 nL of compound solution of different concentrations were transferred to the assay plates using a Kalypsys pin tool equipped with a 1,536-pin array containing 10-nL slotted pins (FP1S10, 0.457-mm diameter, 50.8 mm long; V&P Scientific). One microliter of oleic acid (400 uM) was added, and the plate was lidded with stainless steel rubber gasket lined lids containing pinholes. After 24 hrs of incubation at 24 degrees Celsius and 95% humidity, 4 uL of CellTiter-Glo (Promega) was added to the wells. Luminescence was detected on the Perkin Elmer ViewLux.
(In general: In ATP-based viability assays light output follows the ATP content of the culture.)
As to `COc1ccc(NC(=S)N2CCN(c3cccc(Cl)c3)CC2)c(OC)c1`, the “activity change, negative = cytotoxicity” value was -20.9% (inactive).

`CCOc1ccc(CCNC(=O)c2cnon2)cc1OCC`: the “activity change, negative = cytotoxicity” value is 2.21% (inactive). In the case of `CCOc1ccc(CCNC(C)=O)cc1OCC`, the “activity change, negative = cytotoxicity” value was -2.17% (inactive). `Cc1sc(NC(=O)Cc2cccs2)nc1-c1ccccc1`: the “activity change, negative = cytotoxicity” value was -24.1% (inactive). As to `Cc1cc(NC(=O)Nc2ccc(N(C)C)cc2)c2cc(F)cc(F)c2n1`, the Potency was 12.5 µM (active).

Turning to `O=C(NC1CCCc2c1cnn2-c1ccc(F)cc1F)c1cccc(=O)[nH]1` (stereo not given), the Potency is 2.81 µM (active). On to `COc1ccc(-c2cnc(SCC(=O)Nc3nc(C)cs3)n2Cc2ccco2)cc1`, for which the “activity change, negative = cytotoxicity” value is -20.5% [at 30.7 µM] (inactive). Still for that read-out and setting: with `O=C(CSc1nnc(NCc2ccccc2)s1)Nc1nc(-c2ccc(F)c(F)c2)cs1` the figure was -24.2% (inactive). As for `CC(C)(C)OC(=O)NC1CCCc2c1cnn2-c1ccc(F)cc1F` (stereo not given), the Potency was 9.96 µM (active).

Consider `CCOC(=O)C1CCN(C(=O)C2(NC(=O)Nc3ccccc3Cl)CC2)CC1`, for which the “activity change, negative = cytotoxicity” value was -6.16% (inactive). On the same count and under the same terms, then `O=C(CSc1nnc(NCc2ccccc2)s1)Nc1nc(-c2cccc(Br)c2)cs1`, with -15.8% (inactive); and `CCOC(=O)C1CCN(C(=O)C2(NC(=O)NCc3ccccc3)CCCCC2)CC1`, with -15.6% (inactive); and `CCOC(=O)C1CCN(C(=O)C2(NC(=O)Nc3ccccc3Cl)CCCCC2)CC1`, with -10.2% (inactive). Same read-out and setting: then `CCOc1ccc(CCNC(=O)C2=C(C)OCCO2)cc1OCC`, with -6.76% (inactive); and `Cc1cn(-c2cc(NC(=O)c3ccc(C)c(Nc4nccc(-c5cccnc5)n4)c3)cc(C(F)(F)F)c2)cn1`, with -26% (inactive).

For the compound `O=C(NC1CCCc2c1cnn2-c1ccc(F)cc1F)c1ccncc1` (stereo not given), the Potency was 1.41 µM (active). Same read-out and setting: then `C[C@@H](NCCCc1cccc(C(F)(F)F)c1)c1cccc2ccccc12`, with 28.1 µM (active). `Cc1ccc(-c2cnc(SCC(=O)Nc3nc(C)cs3)n2Cc2ccco2)cc1`: the “activity change, negative = cytotoxicity” value was -11.2% (inactive). Take `O=C(NC1CCCc2c1cnn2-c1ccc(F)cc1F)c1cccc(F)c1F` (stereo not given): the Potency was 14.1 µM (active). Consider `O=C(Nc1cccc2nn(-c3ccc(F)cc3)cc12)c1ccccn1`, for which the Potency is 12.5 µM (active). With `COc1ccccc1NC(=S)N1CCN(c2cc(Cl)ccc2C)CC1`, the “activity change, negative = cytotoxicity” value was -8.23% (inactive). `Cc1ccc(C)c(-c2csc(NC(=O)CSc3nnc(Nc4ccc(OC(F)(F)F)cc4)s3)n2)c1`: the “activity change, negative = cytotoxicity” value is -11.8% (inactive). Still for that read-out and setting: with `CCOc1ccc(CCNC(=O)C2(c3ccccc3)CC2)cc1OCC` the figure was -7.24% (inactive); with `CCOC(=O)C1CCN(C(=O)C2(NC(=O)Nc3ccc(F)cc3F)CCCCC2)CC1`, -18.3% (inactive). As for `O=C(NC1CCCc2c1cnn2-c1ccc(F)cc1F)c1ccccc1` (stereo not given), the Potency was 5.6 µM (active). On to `O=C(NC1CCCc2c1cnn2-c1ccc(F)cc1F)c1ccc(C(=O)c2ccccc2)cc1` (stereo not given), for which the Potency is 11.2 µM (active).

As to `CCOc1ccc(CCNC(=O)Cc2ccccc2)cc1OCC`, the “activity change, negative = cytotoxicity” value is -6.12% (inactive).

Take `O=C(Cc1cccs1)Nc1nc(-c2ccncc2)cs1`: the “activity change, negative = cytotoxicity” value is -14.5% (inactive).

As for `CC(=O)NCc1ccc(-c2csc(NC(=O)Cc3cccs3)n2)cc1`, the “activity change, negative = cytotoxicity” value is -19.2% (inactive). Still for that read-out and setting: then `CCOc1ccc(CCNC(=O)CN(C)C)cc1OCC`, with 1.74% (inactive); and `CCOc1ccc(CCNC(=O)c2csc(Br)n2)cc1OCC`, with -18.6% [at 30.7 µM] (inactive). Turning to `CCOc1ccc(CCNC(=O)c2cc3ccccc3n2C)cc1OCC`, the “activity change, negative = cytotoxicity” value is -28.9% (inactive).

As for `Cc1ccc(-c2cnc(SCC(=O)Nc3nccs3)n2Cc2ccco2)cc1`, the “activity change, negative = cytotoxicity” value was -13.1% (inactive).

Turning to `CCn1c(C(=O)NCCc2ccc(OC)c(OC)c2)cc2sccc21`, the “activity change, negative = cytotoxicity” value was -23.9% (inactive). On the same count and under the same terms, with `COc1nc(-c2ccc3c(c2)OCO3)n(-c2ccc(NC(=O)CSc3ccccc3)cc2)n1` the figure was -7.25% (inactive); with `COc1ccc(CCNC(=O)c2cc3sc(C)cc3n2C)cc1OC`, -27.1% (inactive); with `O=C(NCCc1ccc2c(c1)OCO2)c1cc2sccc2n1Cc1ccccc1`, -17.2% (inactive). Still for that read-out and setting: with `COc1ccc(Cl)cc1NC(=O)N1CCN(c2ccccn2)CC1` the figure was -5.58% (inactive); with `Cc1cc(SCc2sc(-c3ccc(C(F)(F)F)cc3)nc2C)ccc1OCC(=O)O`, -12.1% (inactive). On the same count and under the same terms, then `CN(C)CC(=O)NC1CCCc2c1cnn2-c1ccc(F)cc1F` (stereo not given), with -8.45% (inactive).
